We go through eleven molecules from article PMC5540273 (PLoS ONE, 2017).

Common to all, as to settings: concentration: 1 μM, replicates: in singlicate; n = 1
Assay [1] has as its system TLK1.
Assay [2] relates to TLK2.
The test system of assay [3] is TNIK.
Assay [4] deals with TNK1.
Assay [5] concerns TNK2.
In assay [6] the test system is TNNI3K.
Assay [7] has as its system T1, TRKA.
T1 construct: gene NTRK1

Assay [8] has as its system TRKB.
Assay [9] relates to T2, TRKC.
T2 construct: gene NTRK3

Assay [10] concerns TRPM6.
Assay [11] concerns TSSK1B.
In assay [12] the test system is TSSK3.
Assay [13] relates to TTK.
Assay [14] has as its system TXK.
Assay [15] deals with TYK2(JH1domain-catalytic).
In assay [16] the test system is TYK2(JH2domain-pseudokinase).
In assay [17] the test system is TYRO3.
Assay [18] deals with ULK1.
For assay [19], the system named is ULK2.
The test system of assay [20] is ULK3.
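Further: KINOMEscan kinase panel screen.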

With `Cc1c(Cn2c(C)c(C)n3c(=O)cc(N4CCOCC4)nc23)cccc1C(F)(F)F` [GSK2328680], the “%Inh” value in assay [1] is reported as 0%; in assay [2], 0%; in [3] it was 0%; in assay [4], 0%; in assay [5], 13%; in assay [6] it was 0%. The “%Inh” value in [7] turned out to be 12%; in assay [8], 0%; in [9], 21%; in assay [10], 0%; in assay [11], 11%; in [12], 7%. The “%Inh” value in assay [13] is given as 0%; in [14] it was 20%; in [15], 5%; in assay [16], 4%; in assay [17], 0%; in assay [18], 9%. The “%Inh” value in assay [19] is listed as 0%; in assay [20], 14%.

`CN1c2ccc(-c3ccc(C(N)=O)cc3)cc2-c2[nH]ncc2S1(=O)=O`: the “%Inh” value in assay [1] was 36%; in assay [2], 0%; in [3] it was 45%; in assay [4] it was 24%; in assay [5] it was 0%; in assay [6], 0%. Also, the “%Inh” value in [7] came out at 0%; in assay [8] it was 0%; in [9] it was 0%; in assay [10], 13%; in [11], 0%; in [12], 0%. Also, the “%Inh” value in assay [13] came to 5%; in assay [14], 0%; in assay [15], 45%; in [16], 83%; in [17], 0%; in assay [18], 0%. Also, the “%Inh” value in [19] was determined as 9%; in assay [20], 6%.

Take `Nc1ncnc2occ(-c3ccc4c(c3)CCN4C(=O)Cc3cc(F)ccc3F)c12` [GSK2645446]: the “%Inh” value in [1], in [2], in assay [3], in assay [4], in assay [5] and in assay [6] was 0% in each case. Besides, the “%Inh” value is listed as 9% in [7]; 0% in assay [8]; 0% in assay [9]; 0% in [10]; 0% in [11]; 4% in assay [12]. Moreover, the “%Inh” value in assay [13] was 0%; in assay [14], 0%; in assay [15], 2%; in [16], 3%; in assay [17], 0%; in [18], 0%. Also, the “%Inh” value in [19] and in [20] was 0% in each case.

In the case of `COc1ccc(CSc2nnc(-c3ccc4c(c3)CCO4)o2)cc1`, the “%Inh” value in assay [1], in assay [2], in assay [3], in [4], in assay [5] and in [6] was 0% each time. The “%Inh” value in [7], in [8], in [9], in [10], in [11] and in assay [12] was 0% throughout. For the same molecule, the “%Inh” value in [13], in assay [14], in assay [15], in [16], in assay [17] and in assay [18] was 0% in each case. Besides, the “%Inh” value in assay [19] and in assay [20] was 0% each time.

For `COc1ccc(Nc2nccc(N3CCC(NC(=O)c4cc5ccccc5s4)C3)n2)cc1` (stereo not shown) [GSK1379738], the “%Inh” value in assay [1] turned out to be 3%; in [2] it was 0%; in [3] it was 0%; in assay [4], 11%; in assay [5], 18%; in [6] it was 0%. The “%Inh” value in assay [7] is recorded as 60%; in assay [8], 32%; in assay [9], 0%; in [10], 39%; in assay [11] it was 0%; in assay [12], 19%. Besides, the “%Inh” value is given as 0% in assay [13]; 67% in assay [14]; 9% in assay [15]; 26% in assay [16]; 0% in assay [17]; 5% in assay [18]. The “%Inh” value worked out at 0% in [19] and 14% in assay [20].

`CC[C@@H]1CO[C@H](C(=O)Nc2ccccc2)CN1c1cc(-c2ccc3c(N)n[nH]c3c2)nc(NC)n1` [GSK2376236]: the “%Inh” value was determined as 21% in assay [1]; 0% in [2]; 0% in assay [3]; 4% in assay [4]; 0% in [5]; 17% in [6]. Moreover, the “%Inh” value was 9% in assay [7]; 0% in [8]; 0% in assay [9]; 35% in assay [10]; 0% in assay [11]; 13% in assay [12]. In addition, the “%Inh” value is listed as 0% in assay [13]; 0% in [14]; 0% in [15]; 0% in assay [16]; 0% in assay [17]; 13% in assay [18]. The “%Inh” value worked out at 10% in [19] and 4% in [20].

Consider `COc1cccc(NC(=O)Nc2ccc(C)c(-c3ccc(C(=O)Nc4ccncc4)cc3)c2)c1` [GSK1398474], for which the “%Inh” value turned out to be 11% in assay [1]; 0% in [2]; 0% in assay [3]; 10% in assay [4]; 16% in [5]; 20% in assay [6]. In addition, the “%Inh” value in assay [7] is recorded as 4%; in [8] it was 0%; in assay [9], 2%; in [10], 31%; in [11] it was 0%; in assay [12], 6%. Moreover, the “%Inh” value in assay [13] was 13%; in assay [14], 0%; in assay [15], 0%; in [16], 0%; in assay [17], 0%; in [18] it was 6%. Further, the “%Inh” value in assay [19] and in assay [20] was 0% throughout.

On to `CC(=O)c1cccc(NC(=O)NC2CCN(c3ccnc(Nc4ccc(F)cc4)n3)C2)c1` (stereo not shown) [GSK1379710], for which the “%Inh” value in assay [1] worked out at 12%; in assay [2], 25%; in assay [3], 3%; in [4], 0%; in assay [5], 7%; in assay [6], 5%. For the same molecule, the “%Inh” value came to 56% in [7]; 69% in [8]; 81% in assay [9]; 32% in assay [10]; 39% in [11]; 32% in assay [12]. The “%Inh” value in [13] is listed as 23%; in assay [14], 16%; in assay [15], 26%; in assay [16], 22%; in assay [17], 0%; in assay [18] it was 2%. The “%Inh” value in assay [19] was determined as 4%; in [20], 10%.

As for `CNc1nc(-c2ccc3c(N)n[nH]c3c2)cc(N2C[C@@H](C(=O)NC3CCCCC3)OC[C@H]2C)n1` [GSK2375584], the “%Inh” value in [1] was 17%; in [2], 5%; in assay [3], 8%; in [4] it was 13%; in [5] it was 17%; in assay [6] it was 2%. Moreover, the “%Inh” value in [7] turned out to be 11%; in assay [8], 0%; in assay [9], 0%; in assay [10], 0%; in assay [11], 0%; in assay [12], 23%. Further, the “%Inh” value was 7% in [13]; 0% in assay [14]; 0% in assay [15]; 12% in [16]; 0% in assay [17]; 0% in assay [18]. Also, the “%Inh” value in assay [19] and in [20] was 0% in each case.

In the case of `CSc1ccc(-c2nc3n(c2-c2ccncc2)CCC3)cc1` [SKF-105561], the “%Inh” value in [1] came out at 31%; in assay [2], 0%; in assay [3], 7%; in assay [4], 0%; in assay [5], 0%; in [6] it was 49%. The “%Inh” value in [7] was 0%; in assay [8], 4%; in assay [9] it was 46%; in [10], 0%; in assay [11] it was 0%; in [12] it was 0%. The “%Inh” value is 14% in [13]; 11% in assay [14]; 0% in [15]; 0% in assay [16]; 0% in assay [17]; 18% in assay [18]. Also, the results for the “%Inh” value in assay [19] and in [20] were 0% and 33%, respectively.

With `O=C(Nc1n[nH]c2nc(-c3cccs3)c(Br)cc12)C1CC1` [SB-735297], the “%Inh” value in [1] was 5%; in [2], 0%; in [3] it was 17%; in [4], 33%; in assay [5], 0%; in assay [6] it was 98.6%. The “%Inh” value is recorded as 6% in [7]; 41% in assay [8]; 17% in assay [9]; 18% in assay [10]; 0% in assay [11]; 0% in assay [12]. Moreover, the “%Inh” value in assay [13] is listed as 0%; in assay [14], 22%; in assay [15], 9%; in [16] it was 0%; in [17], 12%; in assay [18], 0%. Moreover, the “%Inh” value in [19] was found to be 6%; in assay [20] it was 3%.
